For twelve compounds, outcome results are on record in PubChem BioAssay (EPA / NIEHS).

Inconclusive results are not listed. The source made the active and inactive calls. How the source made its calls: active means hit-call score of the fitted dose curve at least 0.9, where 1 is the maximum; inconclusive means response in the unintended direction; inactive means score below 0.9.

For the test, the target named is human Matrix Metalloproteinase-7 (MMP7), MMP7 (gene 4316) (UniProt P09237). As to the kind of experiment: NVS_ENZ_hMMP7: NovaScreen (NVS) Enzymatic Assay for human Matrix Metalloproteinase-7 (MMP7) (AID 2283183). On the procedure: NVS_ENZ_hMMP7 is a biochemical, single-readout assay that uses extracted gene-proteins in a cell-free assay. Measurements were taken 1 hour after chemical dosing in a 96-well plate.NVS_ENZ_hMMP7 is one of one assay component(s) measured or calculated from the NVS_ENZ_hMMP7 assay. It is designed to make measurements of enzyme activity, a form of enzyme reporter, as detected with fluorescence intensity signals by Fluorescence technology.Data from the assay component NVS_ENZ_hMMP7 was analyzed into 1 assay endpoint. This assay endpoint, NVS_ENZ_hMMP7, was analyzed in the positive analysis fitting direction relative to DMSO as the negative control and baseline of activity. Using a type of enzyme reporter, loss-of-signal activity can be used to understand changes in the enzymatic activity as they relate to the gene MMP7. Furthermore, this assay endpoint can be referred to as a primary readout, because this assay has produced multiple assay endpoints where this one serves a enzymatic activity function. To generalize the intended target to other relatable targets, this assay endpoint is annotated to the protease intended target family, where the subfamily is matrix metalloproteinase.
Chain of human Matrix Metalloproteinase-7 (MMP7), MMP7 (gene 4316) (P09237 whole entry, looked up): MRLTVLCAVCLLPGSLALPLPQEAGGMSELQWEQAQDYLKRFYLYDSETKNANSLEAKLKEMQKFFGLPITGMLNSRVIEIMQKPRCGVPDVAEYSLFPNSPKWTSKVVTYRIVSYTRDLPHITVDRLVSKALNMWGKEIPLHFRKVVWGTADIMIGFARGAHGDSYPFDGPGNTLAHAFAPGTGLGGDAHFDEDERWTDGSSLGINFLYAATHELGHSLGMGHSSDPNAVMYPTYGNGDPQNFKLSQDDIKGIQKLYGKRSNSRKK
Binding assays used specific radioligands (tritiated, iodinated) with non-radioactive competitive displacement ligands in agonist or antagonist protocols (as indicated) and various reference compounds and inhibitors to titrate specific binding to receptors and transporters. Most enzyme assays (CYPs, kinases, phosphatases, proteases, HDACs) used recombinant protein and specific substrates (fluorescence mostly, some colorimetric and radioactive) and inhibitors, followed by a biochemical separation of substrate and product. All assays for the biochemical HTS were initially run in duplicate at a single concentration (10 uM for CYP450 assays and 25 uM for all others). Assay-chemical combinations meeting a pre-defined threshold (e.g., 30% inhibition and other criteria defined below) were then run in singleton concentration-response format with maximum concentration of 20 uM for CYPs and 50 uM for all others. Each assay was run with positive and negative controls, and concurrent controls on every plate. The follow-up (secondary) screen tested active chemical-pairs in concentration series, as well as a few additional assays not tested in the primary screen, some selected negative inactives, and several cases re-run in the concentration series for confirmatory purposes.
As for `CN[C@H]1CC[C@@H](c2ccc(Cl)c(Cl)c2)c2ccc(S(N)(=O)=O)cc21`, the result was inactive.
Next, `OC[C@@H](O)[C@@H](O)[C@H](O)[C@H](O)CO`: “inactive”; `Nc1ccc(S(=O)(=O)c2ccc(N)cc2)cc1`: “inactive”.
For `CNC(=O)[C@H]1O[C@@H](n2cnc3c(NCc4cc(Cl)ccc4OCc4cc(C)no4)ncnc32)[C@H](O)[C@@H]1N` the value was “inactive”; for `C[Si]1(C)O[Si](C)(C)O[Si](C)(C)O[Si](C)(C)O1`, “inactive”; for `CC(C)(C)c1cc(O)c(C(C)(C)C)cc1O`, “inactive”.
For `CCCCCCC(=O)OCC` the value was “inactive”.
Consider `CN1CCN(Cc2cc(-c3ccc4[nH]c(=O)oc4c3)co2)[C@@H](c2ccc(F)cc2)C1`, for which the call was inactive.
For `CC=Cc1ccc(O)c(OC)c1` the value was “inactive”.
Next, `O=[N+]([O-])C(CO)(CO)CO`: “inactive”; `CCCCCCCCCCCC(=O)OC`: “inactive”.
For the compound `Cc1oc(-c2ccccc2)nc1CCOc1cccc2c1ccn2CCC(=O)O`, the compound was called inactive.
